Measurements reported in PubChem BioAssay AID540267 (National Center for Advancing Translational Sciences (NCATS), 2011).
The campaign covered roughly 340,000 compounds. About 530 (0.16%) were called active. Roughly 2% stayed inconclusive and do not appear here. Many of the other results were omitted from the sample, so actives are more common in it than they were. A number with no mark means an inactive call. Rule as the data show it: active = activity change below about -80%; inconclusive = between about -30% and that limit; inactive = weaker than that.

Assay: Small Molecules that selectively kill Giardia lamblia: qHTS;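 also: parasites exposed to compound for two days anaerobically before the ATP read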
Details: Giardia lamblia trophozoite viability; at 7.66 µM; hits give low values
Source text: Giardia lamblia is a human pathogen afflicting impoverished nations, and the most common cause of outbreaks of diarrhea in the United States. Giardia has been classified by the CDC as a category B bioterrorism organism. The favored anti giardiasis drugs in the US are metronidazole or tinidazole, compounds that have undesirable side effects. Moreover, increasing resistance to drug regimes and recurrence are a concern. It is thus clear that alternative drug treatments are needed.
In a collaboration between the University of Maryland, College Park and the NIH Chemical Genomics Center, a bioluminescence Giardia viability assay based on the trophozoites' ATP content was developed. This assay is suitable for high throughput screening, and miniaturized the assay for compound screening in 1536-well plates. The goal of the project is to screen the Molecular Libraries Small Molecule Repository (MLSMR) for compounds that selectively kill Giardia trophozoites.
NIH Chemical Genomics Center [NCGC]
NIH Molecular Libraries Probe Centers Network [MLPCN]
Assay Submitter (PI): Osnat Herzberg, University of Maryland, College Park, MD.
1. Dispense 2 ul/well media
2. Dispense 23 nl/well compounds
3. Dispense 4 ul/well Giardia trophozoites at a concentration of 100 cells/well
4. Incubate 48 hrs at 37 deg C anaerobically
5. Dispense 4 ul/well ATPLite 1-Step Luminescence assay kit
6. Incubate 15-30 min at room temperature
7. Read luminescence signal on ViewLux plate reader
% is scaled to controls: 0 for no effect and ±100 for the full control effect.

Row | SMILES | activity change
1 | CC(C)c1cc(C(=O)N/N=C/C(Br)=C/c2ccccc2)n[nH]1 | 15.8%
2 | O=C(COc1ccccc1[N+](=O)[O-])N/N=C/c1ccc[nH]1 | 5.97%
3 | C=CCNC(=O)c1ccc2nc(-c3ccco3)c(-c3ccco3)nc2c1 | -26.3%
4 | Cc1noc(C)c1NC(=O)Nc1ccc2c(c1)C(=O)N([C@H](C)CO)C[C@H](C)[C@@H](CN(C)C(=O)Nc1ccc(C(F)(F)F)cc1)O2 | 41.7%
5 | COc1ccc(OCCn2ccnc2C)cc1 | 8.15%
6 | COc1cccc(C(=O)c2sc3nc(-c4ccccc4)cc(C(F)(F)F)c3c2N)c1 | 4.39%
7 | COc1ccc(-c2ccc(OC)c(C3C4C=CCC(C)C4C(=O)N3Cc3ccccc3)c2)cc1C (stereo unspecified) | 12.9%
8 | c1ccc(Cn2nnc3c(N4CCCCC4)ncnc32)cc1 | 6.21%
9 | COc1cc(OC)c2c(c1C(CCN1CCCCC1)c1ccc(N(C)C)cc1)OC(=O)CC2c1ccc(N(C)C)cc1 (stereo unspecified) | 7.67%
10 | COC(=O)[C@]1(C)N[C@H](c2ccc(-c3ccc(Cl)c(Cl)c3)cc2)[C@@H]2C(=O)N(C)C(=O)[C@@H]21 | -3.14%
11 | C/C(=N\Nc1nncc2ccccc12)c1ccc(Cl)c([N+](=O)[O-])c1 | -7.6%
12 | CCN(CC)C(=O)COc1coc(CN2CCN(Cc3ccccc3)CC2)cc1=O | -13.6%
13 | Cc1ccc(S(=O)(=O)N2CCN(C(=O)CSc3cc(C)ccc3C)CC2)c(C)c1 | -9.03%
14 | CC(Nc1nc(N2CCCC2)nc2ccccc12)c1ccccc1 (stereo unspecified) | 3.32%
15 | Cc1cccc(NS(=O)(=O)c2ccc(-c3cnc(C4CC4)o3)cc2)c1 | 23.1%
16 | CCOc1ccc(C(=O)NC(C(=O)NCc2ccccn2)C(C)C)cc1 (stereo unspecified) | -4.15%
17 | O=C(c1cccc(F)c1)N1CCN(c2ccc([N+](=O)[O-])c(N3CCCCC3)c2)CC1 | 5.61%
18 | O=C(c1cccc(F)c1)N1CCN(c2ccc([N+](=O)[O-])c3cccnc23)CC1 | -82.8% (active)
19 | Cc1cc(C)cc(OCC(=O)Nc2cc(NC(=O)COc3cc(C)cc(C)c3)cc(C(=O)O)c2)c1 | -12.2%
20 | COc1ccc(-n2cnc3cc(NCc4ccco4)ccc32)cc1 | -16.4%
21 | CCNC(=O)Nc1ccc(S(=O)(=O)Nc2cnc(C)nc2C)cc1 | -28.2%
22 | Cc1nn(CCOc2ccc(Br)cc2)c(C)c1[N+](=O)[O-] | -11%

Row | SMILES | activity change
23 | C=CCCN(C(Cc1ccccc1)C(=O)OC)S(=O)(=O)c1cc(Br)ccc1Br (stereo unspecified) | -13%
24 | COc1ccc(-c2ccc(C3C4C=CCCC4(C)C(=O)N3Cc3ccccc3)c(F)c2)cc1OC (stereo unspecified) | 5.8%
25 | CN(CC(=O)Nc1ccc(OC(F)(F)F)cc1)C(=O)C1CCC1 | 29.9%
26 | CCOCCCNC(=O)C(NC(=O)CNC(=O)c1ccccc1)c1ccc(OC)cc1 (stereo unspecified) | -20.4%
27 | O=C(ON=C1CCN(S(=O)(=O)c2ccccc2)CC1)c1ccc(Cl)cc1 | -18%
28 | N/C(=N/O)c1cccn1Cc1ccccc1[N+](=O)[O-] | -2.12%
29 | Cc1ccc(-c2nnc3ccc(SCC(N)=O)nn23)cc1 | 5.27%
30 | CC(=O)OCC(NC(=O)C(Cc1ccccc1)NC(=O)OC(C)(C)C)C1OC(n2ccc(=O)[nH]c2=O)C(OC(C)=O)C1OC(C)=O (stereo unspecified) | -16.1%
31 | CC(=O)Nc1ccc(S(=O)(=O)N2N=NC3C2C2CC4C3(CN(C(=O)OC(C)(C)C)S4(=O)=O)O2)cc1 (stereo unspecified) | -7.9%
32 | COc1cc2nc(CN(C)Cc3ccc(F)cc3)[nH]c(=O)c2cc1OC | 1.83%
33 | O=c1onc(-c2c(F)cccc2F)n1-c1ccccc1Cl | -18.5%
34 | Cc1cccc(NC(=O)c2ccc([N+](=O)[O-])o2)c1 | -85.9% (active)
35 | C=CCOc1ccc(/C=C/C(=O)OCC(=O)NC(C)c2ccc(F)cc2)cc1 (stereo unspecified) | -21.6%
36 | CNC(=O)[C@]1(C(F)(F)F)C[C@H](CCc2ccccc2)CCCO1 | -0.81%
37 | CC(C)C(NC(=O)C1CCC(C(C)(C)C)CC1)C(=O)NCCCN1CCCCC1 (stereo unspecified) | -2.26%
38 | CS(=O)(=O)N(Cc1ccc(Cl)cc1)c1ccc(C(=O)NCCSCc2ccco2)cc1 | 4.68%
39 | Cc1c(C=O)c2ccccc2n1CC(=O)O | 21.1%
40 | CCOc1cc2[nH]c(=O)n(CCC(=O)NCc3ccc(OC)cc3)c(=O)c2cc1OCC | -9.64%
41 | CCC(=O)c1ccc(OCC(=O)N(CC)CC2COc3ccccc3O2)cc1 (stereo unspecified) | 5.76%
42 | CC(=NNC(=O)c1ccncc1)c1ccc(Cl)c(Cl)c1 | -4.59%
43 | O=[N+]([O-])c1ccc(C=Nc2ccc(Cl)cc2Cl)s1 | 12%
44 | Cc1noc(C)c1NC(=O)Nc1cccc2c1O[C@H](CN(C)C(=O)Nc1ccccc1)[C@@H](C)CN([C@H](C)CO)C2=O | 8.07%

Row | SMILES | activity change
45 | COC(=O)N/N=C/c1ccc(-c2ccc(Cl)c(Cl)c2)o1 | -7.13%
46 | CC(=O)N1CCc2c(sc(NC(=O)CCS(=O)(=O)c3ccccc3)c2C#N)C1 | -1.29%
47 | CCOCN(C(=O)Cn1c(C(C)O)nc2ccccc21)c1c(C)cccc1CC (stereo unspecified) | 8%
48 | COc1ccc(S(=O)(=O)N2CCN(CC(=O)N3c4ccccc4CC3C)CC2)cc1OC (stereo unspecified) | -6.14%
49 | [O-][n+]1ccc(OCc2ccccc2)cc1 | 23.2%
50 | NCCCNC(=S)NCCCN(Cc1ccc(Cl)cc1)c1ccc(Br)cn1 | -3.06%
51 | CCN(CC)/[N+]([O-])=N/Oc1cc(O/[N+]([O-])=N/N2CCCC2CO)c([N+](=O)[O-])cc1[N+](=O)[O-] (stereo unspecified) | 9.52%
52 | C=CCn1c(CCNC(=O)c2ccccc2F)nnc1SCC(=O)Nc1ccc(OC)cc1 | 1.96%
53 | Cc1ccc(-c2nc(=N)sn2Cc2ccccc2)cc1 | 24.2%
54 | O=C(Cc1ccccc1)Nc1c(C(=O)N2CCCCCC2)cnn1-c1ccccc1 | 7.39%
55 | c1ccc(-c2ccc(OCCN3CCOCC3)cc2)cc1 | 19.5%
56 | CC1(C)OC(=O)N2CCc3ccccc3C21C (stereo unspecified) | -12.9%
57 | Cc1ccc(Nc2c(-c3ccc(C)s3)nc3ccccn23)cc1 | 1.31%
58 | Cc1n[nH]c(C)c1S(=O)(=O)N1CCCC(C(=O)NCC2COc3ccccc3O2)C1 (stereo unspecified) | 1.3%
59 | Cc1ccc(SCC(CC(C)C)N2CCN(CCc3ccccc3)CCC2=O)cc1 (stereo unspecified) | -1.92%
60 | Cc1nn(C(C)CC(=O)O)c(C)c1C (stereo unspecified) | 7.78%
61 | CC(Nc1nc(N2CCN(CCO)CC2)nc2ccccc12)c1ccccc1 (stereo unspecified) | -93.8% (active)
62 | CC/C(=C(/c1ccccc1)c1ccc(OCC[N+](C)(C)C)cc1)c1ccccc1 | 8.29%
63 | COc1ccc2c(C)cc(SCC(=O)NCC3CCCO3)nc2c1 (stereo unspecified) | -1.83%
64 | COc1ccc(C2/C=C\CN(C(=O)c3ccc(C)cc3)C(Cc3ccccc3)C(=O)N2Cc2ccc(F)cc2)cc1 (stereo unspecified) | 28.8%
65 | Cc1ccc(C(=O)N2CCN(C3CCCCC3)CC2)s1 | 2.7%
66 | O=C(O)C1CC=CC2CCN(C3CCCCC3)C(=O)C21 (stereo unspecified) | -16.4%

Row | SMILES | activity change
67 | Cc1ccc(-c2nn(-c3ccccc3)cc2C(=O)NC2CCC(O)CC2)cc1 (stereo unspecified) | 4.06%
68 | Cc1nc(-c2ccccc2)cn2c1nc1ccccc12 | 7.53%
69 | CC(=O)c1cccc(NC(=O)C2COc3ccccc3O2)c1 (stereo unspecified) | 3.94%
70 | CN(C(=O)c1cc2c(=O)n3ccccc3nc2s1)C1CCCCC1 | 9.98%
71 | O=C(c1ccc(N2CCOCC2)c([N+](=O)[O-])c1)N1CCN(c2ccccc2F)CC1 | 8.07%
72 | COc1ccc(Br)cc1C1C2C=CCC(C)C2C(=O)N1Cc1ccccc1 (stereo unspecified) | 20%
73 | CN(C)S(=O)(=O)c1cc(C(=O)Nc2ccn(C)n2)c(Cl)cc1Cl | 4.66%
74 | C=C1CCN(C(CC(C)C)C(=O)NCc2cc(OC)c(OC)c(OC)c2)S(=O)(=O)c2ccccc21 (stereo unspecified) | -2.48%
75 | CC(=O)c1c(C)n([O-])c2ccccc2[n+]1=O | -80.7% (active)
76 | Oc1ccc(Br)cc1C1C=C(c2ccc3c(c2)OCO3)NC(c2ccc(Cl)cc2)N1 (stereo unspecified) | -6.54%
77 | CCCCN(C1CCS(=O)(=O)C1)S(=O)(=O)c1ccc(C(C)C)cc1 (stereo unspecified) | -8.89%
78 | CN(CCC#N)c1ncnc2scc(-c3ccccc3)c12 | -2.98%
79 | O=C1c2ccccc2C(=O)N1c1ccc(S(=O)(=O)N2CCOCC2)c2ccccc12 | -26.6%
80 | COc1ccc2nc(N3CCN(C(=O)c4ccc([N+](=O)[O-])o4)CC3)sc2c1 | -98.8% (active)
81 | c1ccc(-n2ncc(-c3nn[nH]n3)n2)cc1 | -10.6%
82 | COc1ccc(Cn2c(=O)[nH]c3cc(C(=O)N4CCN(C(=O)c5ccco5)CC4)ccc3c2=O)cc1 | -2.35%
83 | Cc1ccccc1NCC(=O)N/N=C\c1ccc([N+](=O)[O-])s1 | -89.1% (active)
84 | OC[C@@H]1O[C@H](n2cnc3c(SCc4ccccc4)ncnc32)[C@H](O)[C@H]1O | 7.24%
85 | COc1cc(OC)c2c(C)cc(=O)oc2c1C(CCN1CCCCC1)c1ccc(N(C)C)cc1 (stereo unspecified) | 8.97%
86 | CNN/C(N=Cc1ccc([N+](=O)[O-])s1)=N\S(=O)(=O)c1cc(C)c(Cl)cc1SCc1ccccc1 | -85.8% (active)
